{
  "source": "PubChem BioAssay AID588850",
  "about": "(Sanford-Burnham Center for Chemical Genomics, 2011)",
  "note": "The whole screen tested about 360,000 compounds, of which about 3,100 (0.86%) were called active. The sample as a whole holds a higher share of actives than the screen did. Values without a mark were called inactive.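 Rule for the calls: active = at least 50% inhibition at 5 µM, scaled per plate between neutral and stimulator controls; inactive = the rest.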",
  "data": [
    {"assay": "inhibitors of PAF-induced NF-kB signaling, primary screen, cell-based, GFP fluorescence, uHTS (AID 588850);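 note: PAF is a Pseudomonas aeruginosa culture filtrate used as stimulus; plate controls were PAF-stimulated DMSO wells for no effect and unstimulated DMSO wells for full effect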", "settings": "KKLEB NF-kB-GFP reporter, GFP fluorescence overnight, at 5 µM, stronger effect = higher value", "values": [
      {"smiles": "Cc1cc(C)c(-c2csc(NC(=O)CCCc3nc4ccccc4c(=O)[nH]3)n2)c(C)c1", "inhibition": "-12.5%"},
      {"smiles": "Cc1cc(C)nc(S/C=C/C(=O)c2ccccc2)n1", "inhibition": "71.8% (active)"},
      {"smiles": "CC(=O)Oc1c(C(=O)c2nnc(C)o2)c(=O)n(Cc2ccccc2)c2ccccc12", "inhibition": "50.9% (active)"},
      {"smiles": "OCCNCCOc1ccc(Cl)c(Cl)c1", "inhibition": "-8.5%"},
      {"smiles": "CCCCN(C)c1ccc([N+](=O)[O-])cc1", "inhibition": "-12.3%"},
      {"smiles": "COc1cc(C2c3cc4c(cc3C(O)C3COC(=O)C23)OCO4)cc(OC)c1OC", "note": "(stereo not given)", "inhibition": "50.8% (active)"},
      {"smiles": "O=C(COC(=O)c1ccc(Cl)nc1)NCc1ccc2c(c1)OCO2", "inhibition": "-9.2%"},
      {"smiles": "CN(CC(=O)O)S(=O)(=O)c1ccc2oc3ccccc3c2c1", "inhibition": "-19.3%"},
      {"smiles": "CCC1=C(OC(=O)N(CC)CC)N2C(=O)OC(=NCC3CC3)[C@]2(C)[C@H]2C1=CC[C@H]1C(=O)N(CC(=O)OC)C(=O)[C@H]12", "inhibition": "7.9%"},
      {"smiles": "CC1CCCCC1NC(=O)Cn1cnc2c1c(=O)n(C)c(=O)n2C", "note": "(stereo not given)", "inhibition": "3.3%"},
      {"smiles": "CCCCn1ccnc1C(=O)c1cccc(S(=O)(=O)N2c3ccccc3CC2C)c1", "note": "(stereo not given)", "inhibition": "2.6%"},
      {"smiles": "NS(=O)(=O)c1cccc(NC(=O)COC(=O)c2cc([N+](=O)[O-])ccc2N2CCCC2)c1", "inhibition": "5.8%"},
      {"smiles": "C=C(C)C(=O)O[C@H]1C/C(C)=C\\C(=O)/C=C(\\C)[C@H](O)[C@@H]2OC(=O)C(=C)[C@@H]21", "inhibition": "74.1% (active)"},
      {"smiles": "Nc1nonc1-n1nnc(C(=O)N/N=C/C2CCCCC2)c1-c1ccccc1", "inhibition": "3.7%"},
      {"smiles": "CCOc1ccc(S(=O)(=O)NCCC(=O)NNC(=O)c2ccc(F)cc2)cc1", "inhibition": "9.6%"},
      {"smiles": "CCCCCCCCCCCCCCCC(=O)OC/C=C(C)/C=C/C=C(C)/C=C/C1=C(C)CCCC1(C)C", "inhibition": "-16.9%"},
      {"smiles": "CC1CCCC(NC(=O)COC(=O)c2ccccc2C(=O)N(C)C2CCCCC2)C1C", "note": "(stereo not given)", "inhibition": "17.7%"},
      {"smiles": "CC(=O)c1cccc(-c2ccc(CN3C(CC(C)C)C(=O)N(Cc4cn(CC5CCCCC5)nn4)CCS3(=O)=O)cc2)c1", "note": "(stereo not given)", "inhibition": "13.4%"},
      {"smiles": "COCCCNc1ccn2nc(-c3ccc(CC(C)C)cc3)cc2n1", "inhibition": "-77.9%"},
      {"smiles": "O=C(c1cccnc1)N(c1cc2sc(=O)oc2c2ccccc12)S(=O)(=O)c1ccccc1", "inhibition": "67% (active)"},
      {"smiles": "COc1ccc(NC(=O)/C(Cl)=C(/Cl)S(=O)Cc2ccc(C)cc2)cn1", "note": "(stereo not given)", "inhibition": "90% (active)"},
      {"smiles": "CS(=O)(=O)N(CC(=O)Nc1ccc(F)cc1F)c1cccc([N+](=O)[O-])c1", "inhibition": "10.1%"},
      {"smiles": "COC(=O)CNC(=O)C(CCSC)NC(C)=O", "note": "(stereo not given)", "inhibition": "-2.1%"},
      {"smiles": "Cc1cc(NS(=O)(=O)c2ccccc2)no1", "inhibition": "-1.3%"},
      {"smiles": "CC(C)(C)OC(=O)NCCCCCC(=O)N/N=C/c1coc2ccccc2c1=O", "inhibition": "4.1%"},
      {"smiles": "Fc1ccc(Nc2nnns2)cc1", "inhibition": "-11.2%"},
      {"smiles": "CCCCCn1c(=O)c(C(=O)OCC)c(Cl)c2ccccc21", "inhibition": "9.9%"},
      {"smiles": "COCCCNC(=O)c1ccc(-c2c(C)noc2C)c2ccoc12", "inhibition": "-59%"},
      {"smiles": "CC(=O)Nc1ccc(NC(=O)C(C)OC(=O)c2ccccc2C(=O)c2ccc(Cl)c([N+](=O)[O-])c2)cc1", "note": "(stereo not given)", "inhibition": "81.1% (active)"},
      {"smiles": "N#CC1(C#N)C(C(=O)C23CC4CC(CC(C4)C2)C3)C12CCOCC2", "note": "(stereo not given)", "inhibition": "12.2%"},
      {"smiles": "COc1ccc(N(C(=O)c2snc(C(N)=O)c2N)C(C(=O)NC2CCCC2)c2ccco2)cc1OC", "note": "(stereo not given)", "inhibition": "6.4%"},
      {"smiles": "C[C@@H]1Cn2cnc(C(=O)Nc3ccc(CNC(=O)OC(C)(C)C)cc3)c2C(=O)N1", "inhibition": "-14.7%"},
      {"smiles": "O=C(Nc1nnc(Cc2ccc(Cl)cc2)s1)c1cccnc1", "inhibition": "2.8%"},
      {"smiles": "NC1=NOC(=O)C1C1CCCCC1", "note": "(stereo not given)", "inhibition": "25.2%"},
      {"smiles": "CS(=O)(=O)c1cccc(-c2ccc3nncn3c2)c1", "inhibition": "5.2%"},
      {"smiles": "COc1cccc(-c2nn(-c3ccccc3)cc2/C=C(\\C#N)C(=O)NCCCn2ccnc2)c1", "inhibition": "-21.2%"},
      {"smiles": "CN=C(NC#N)NCCSCc1nc[nH]c1C", "inhibition": "-4.5%"},
      {"smiles": "CC12CCC(=O)C=C1CCC1C2C(O)CC2(C)C1CCC2(O)C(O)CO", "note": "(stereo not given)", "inhibition": "24.8%"},
      {"smiles": "CCC12CN3CC(CC)(CN(C1)C31C(=O)N(C)c3ccc(C)cc31)C2=O", "note": "(stereo not given)", "inhibition": "8.9%"},
      {"smiles": "Cc1cc2nc(-c3ccco3)c(Cc3cccc(F)c3)n2c(C)c1Br", "inhibition": "62.5% (active)"},
      {"smiles": "Cc1ncc(CC(=O)n2cc(C(=O)c3cc(Cl)ccc3O)cn2)s1", "inhibition": "60.8% (active)"},
      {"smiles": "CCc1ccc(NC(=O)Nc2ccncc2)cc1", "inhibition": "16.4%"},
      {"smiles": "CCOC(=O)c1c(C)oc2cc(Br)c(OCC(N)=O)cc12", "inhibition": "-3.8%"},
      {"smiles": "NNc1cccc(C=Cc2ccccc2)cc1=O", "inhibition": "3.8%"},
      {"smiles": "NC1=CC(=O)C(=O)c2cccnc21", "inhibition": "92.2% (active)"},
      {"smiles": "Cc1ccc(N(CCC(=O)O)S(=O)(=O)c2cccc(C(F)(F)F)c2)cc1", "inhibition": "11%"},
      {"smiles": "CC(C)=CCN1CCN(CCCc2ccccc2)CC1CCO", "note": "(stereo not given)", "inhibition": "1.3%"},
      {"smiles": "CC(=O)N(Cc1cc(=O)[nH]c2ccccc12)c1ccc(C)cc1C", "inhibition": "10.4%"},
      {"smiles": "Cn1cc([N+](=O)[O-])c(C(=O)Nc2ccc3c(c2)OCCO3)n1", "inhibition": "15.1%"},
      {"smiles": "CCCOc1ccc(-c2c(C(=O)N/N=C/c3ccco3)nnn2-c2nonc2N)cc1", "inhibition": "-21.8%"},
      {"smiles": "O=c1[nH]c(CCl)nc2cc(-c3ccc(Cl)cc3)sc12", "inhibition": "7.1%"},
      {"smiles": "O=S(=O)(c1ccc(-c2ccno2)s1)N1CCCCC1", "inhibition": "7.2%"},
      {"smiles": "O=C(O)C1CCCN(CCC=C(c2ccccc2)c2ccccc2)C1", "note": "(stereo not given)", "inhibition": "9.2%"},
      {"smiles": "COCOCCn1cc(CN2CCS(=O)(=O)N(Cc3ccc(-c4cccc(N(C)C)c4)cc3)C(CC(C)C)C2=O)nn1", "note": "(stereo not given)", "inhibition": "6.3%"},
      {"smiles": "O=C(O)c1ccccc1NC(=O)c1ccccc1-c1ccccc1C(=O)O", "inhibition": "11.9%"},
      {"smiles": "CN(CC(=O)NCC(c1ccccc1)N1CCCC1)S(=O)(=O)c1ccc(Cl)cc1", "note": "(stereo not given)", "inhibition": "-5.7%"},
      {"smiles": "COc1ccc(-c2cc(C(=O)n3cnc4ccccc43)c3ccccc3n2)cc1", "inhibition": "5.5%"},
      {"smiles": "O=C(Cc1ncc(C(F)(F)F)cc1Cl)Nc1cccc(Br)c1", "inhibition": "7.6%"},
      {"smiles": "Cc1oc2c(F)c(F)c(F)c(F)c2c1S(=O)(=O)Nc1cccc(C(F)(F)F)c1", "inhibition": "50.4% (active)"},
      {"smiles": "CN1CCCN(C(=O)C2CCCCC2)CC1", "inhibition": "-5.1%"},
      {"smiles": "N#CCCC(C#N)(c1cccnc1)N1CCOCC1", "note": "(stereo not given)", "inhibition": "-15.6%"},
      {"smiles": "CN(CC(=O)Nc1ccc(Cl)c(C(F)(F)F)c1)C(=O)CCC(=O)c1ccccc1", "inhibition": "-0.4%"},
      {"smiles": "C=CCNC(=S)NNc1ncnc2sc3c(c12)CC(C)(C)OC3", "inhibition": "-2%"},
      {"smiles": "COc1ccc(NC(=O)C2Cc3c(-c4ccc5c(c4)OCO5)ccnc3O2)cn1", "note": "(stereo not given)", "inhibition": "15.9%"},
      {"smiles": "Cc1cccc(NC(=O)c2ccc([N+](=O)[O-])o2)c1", "inhibition": "59.4% (active)"},
      {"smiles": "Cc1ccnc(NS(=O)(=O)c2ccc(NC(=O)c3oc4ccc(F)cc4c3C)cc2)n1", "inhibition": "8.7%"},
      {"smiles": "O=S(=O)(Nc1ccc(OC(F)(F)F)cc1)c1cccc2nonc12", "inhibition": "-3.9%"},
      {"smiles": "c1nnc2c3c4c(sc3ncn12)CCC4", "inhibition": "59% (active)"},
      {"smiles": "CCSc1nsc(NC(=O)Nc2cccc(C(C)=O)c2)n1", "inhibition": "86.3% (active)"},
      {"smiles": "COc1cc(OC)cc(C(=O)N[C@H](C(=O)OCC(=O)NC(C)c2ccccc2)C(C)C)c1", "note": "(stereo not given in full)", "inhibition": "21.2%"},
      {"smiles": "O=C(NCc1ccncc1)c1ccc(NS(=O)(=O)c2cccc([N+](=O)[O-])c2)cc1", "inhibition": "8.5%"},
      {"smiles": "CCOC(=O)c1c(C)[nH]c2c1-c1ccccc1C(=O)C2=O", "inhibition": "86.7% (active)"},
      {"smiles": "O=S(=O)(c1cccc(C(F)(F)F)c1)N1c2ccccc2-n2cccc2C1c1cccnc1", "note": "(stereo not given)", "inhibition": "13.5%"},
      {"smiles": "COC(=O)c1ccc(NC(=O)c2ccccc2NS(=O)(=O)c2ccccc2)cc1", "inhibition": "59.8% (active)"},
      {"smiles": "O=C(NCc1ccc(F)cc1)c1cc(C2CCCCN2C(=O)c2ccccn2)on1", "note": "(stereo not given)", "inhibition": "4.9%"},
      {"smiles": "CC(C(=O)N1CCc2ccccc21)N(C)CC(=O)Nc1ccc(F)cc1", "note": "(stereo not given)", "inhibition": "-12%"},
      {"smiles": "Cc1ccc(OC(=O)c2cncc(Br)c2)c(C)c1", "inhibition": "1.1%"},
      {"smiles": "O=C(Nn1c(-c2ccc(Cl)cc2)nc2ccccc2c1=O)c1cccnc1Cl", "inhibition": "0.4%"},
      {"smiles": "COc1ccccc1OCc1ccc(C(=O)N2CCN(C)CC2)o1", "inhibition": "6.4%"},
      {"smiles": "O=C1/C(=C\\c2ccccc2Cl)SC(=S)N1CCC(=O)N1CCCc2ccccc21", "inhibition": "8.4%"},
      {"smiles": "CCNC(=O)C1CCCN(C(=O)c2ccc(OC)cc2OC)CC1", "note": "(stereo not given)", "inhibition": "-9.2%"},
      {"smiles": "S=C(NN=Cc1ccccn1)Nc1ccccn1", "inhibition": "73.7% (active)"},
      {"smiles": "Cc1ccc(NC(=O)[C@H](Cc2ccccc2)NC(=O)CC[C@H]2O[C@@H](n3ccc(=O)[nH]c3=O)[C@H](O)[C@@H]2O)cc1C", "inhibition": "-33.7%"},
      {"smiles": "COc1cc(NC(=O)c2ccccc2NS(=O)(=O)c2ccc(Cl)s2)cc(OC)c1", "inhibition": "49.7%"},
      {"smiles": "CC(C)=CC(=O)Nc1nnc(-c2ccc(F)cc2)s1", "inhibition": "0.2%"},
      {"smiles": "CCOc1ccc(CCN2C(=S)N([C@@H](CC(C)C)CN3CCC[C@@H]3CN3C(=S)NC[C@@H]3Cc3ccc(O)cc3)C[C@@H]2CC(C)C)cc1", "inhibition": "13.3%"},
      {"smiles": "CC(C)Cc1nn2c(=O)cc(O)nc2s1", "inhibition": "-9.2%"},
      {"smiles": "O=C1c2ccccc2NC(c2ccccc2O)N1NS(=O)(=O)c1ccccc1", "note": "(stereo not given)", "inhibition": "-6.3%"},
      {"smiles": "O=C(C1CCCO1)N1CCN(C(=S)NC2CC2)CC1", "note": "(stereo not given)", "inhibition": "3.7%"},
      {"smiles": "O=C(CSCc1ccccc1)Nc1ccccc1", "inhibition": "-2.5%"}
    ]}
  ]
}
